Results as given in the supplement of paper PMC10849652.
Targets with a hit are over-represented here; the source holds about 7,900 in all. About 0.6% of all pairs of compound and target were hits. Unmarked numbers belong to inactive results.

Key:
Test in all cases: log2 fold change, soluble protein after heating vs DMSO (PISA); higher = thermal stabilisation; K562 cells, 10 uM, 30 min; active = over 0.2 and 3.5 SD of the protein, either way, in both replicates (recomputed)
bafetinib = compound: Cc1ccc(NC(=O)c2ccc(CN3CC[C@H](N(C)C)C3)c(C(F)(F)F)c2)cc1Nc1nccc(-c2cncnc2)n1 [bafetinib]
In short: (§1)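 K562 cells at 2×10^6 cells/mL were given 10 μM compound for 30 min. Aliquots then went through 3 min of heating across 48°C-58°C, were pooled, and were extracted in PBS with 0.5% NP-40 at 4°C, and the supernatant after 21,000xg for 90 min was quantified by TMTpro 16plex LC-MS/MS with channel sums equalised. Thermal stability relative to control samples, from duplicates, is given as log2 fold change.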

[1] = compound: Cc1cccc(CC(=O)N2CCc3c2ccc(-c2cn(C)c4ncnc(N)c24)c3F)n1
In short: as §1

nilotinib = compound: Cc1cn(-c2cc(NC(=O)c3ccc(C)c(Nc4nccc(-c5cccnc5)n4)c3)cc(C(F)(F)F)c2)cn1 [nilotinib]
In short: as §1

[2] = compound: Cc1nc(Nc2n[nH]c3c2CN(C(=O)N[C@H](CN(C)C)c2ccccc2)C3(C)C)c2sccc2n1
In short: as §1

dasatinib = compound: Cc1nc(Nc2ncc(C(=O)Nc3c(C)cccc3Cl)s2)cc(N2CCN(CCO)CC2)n1 [dasatinib]
In short: as §1

[3] = compound: Cc1ncc(-c2ccnc(Nc3ccc(S(C)(=O)=O)cc3)n2)n1C(C)C
In short: as §1

[4] = compound: Cn1cc(-c2ccc3c(c2)CCN3C(=O)Cc2cccc(C(F)(F)F)c2)c2c(N)ncnc21
In short: as §1

[5] = compound: Cn1cc(-c2ccc3nnc(C(F)(F)c4ccc5ncccc5c4)n3n2)cn1
In short: as §1

tipifarnib = compound: Cn1cncc1[C@@](N)(c1ccc(Cl)cc1)c1ccc2c(c1)c(-c1cccc(Cl)c1)cc(=O)n2C [tipifarnib]
In short: as §1

mubritinib = compound: FC(F)(F)c1ccc(/C=C/c2nc(COc3ccc(CCCCn4ccnn4)cc3)co2)cc1 [mubritinib]
In short: as §1

UniProt Q13409, sequence (Q13409 whole entry, looked up): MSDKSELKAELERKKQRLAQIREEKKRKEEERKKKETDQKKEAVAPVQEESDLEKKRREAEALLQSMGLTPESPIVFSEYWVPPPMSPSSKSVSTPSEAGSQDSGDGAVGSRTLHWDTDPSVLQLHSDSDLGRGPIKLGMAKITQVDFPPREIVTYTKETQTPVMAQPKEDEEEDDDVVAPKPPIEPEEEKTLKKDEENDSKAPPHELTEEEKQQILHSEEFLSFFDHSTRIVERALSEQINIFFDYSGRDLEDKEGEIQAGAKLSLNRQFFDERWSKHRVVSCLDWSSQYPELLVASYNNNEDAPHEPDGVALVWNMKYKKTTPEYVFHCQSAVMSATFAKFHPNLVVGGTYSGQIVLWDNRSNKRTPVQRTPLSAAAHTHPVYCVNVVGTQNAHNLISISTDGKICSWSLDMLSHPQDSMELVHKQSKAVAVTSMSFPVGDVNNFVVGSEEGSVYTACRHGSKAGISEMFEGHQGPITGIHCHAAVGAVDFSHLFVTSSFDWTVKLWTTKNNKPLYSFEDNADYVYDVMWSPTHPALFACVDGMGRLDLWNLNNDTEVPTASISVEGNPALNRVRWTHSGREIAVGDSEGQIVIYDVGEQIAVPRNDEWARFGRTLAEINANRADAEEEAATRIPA
UniProt O75071, sequence (O75071 whole entry, looked up): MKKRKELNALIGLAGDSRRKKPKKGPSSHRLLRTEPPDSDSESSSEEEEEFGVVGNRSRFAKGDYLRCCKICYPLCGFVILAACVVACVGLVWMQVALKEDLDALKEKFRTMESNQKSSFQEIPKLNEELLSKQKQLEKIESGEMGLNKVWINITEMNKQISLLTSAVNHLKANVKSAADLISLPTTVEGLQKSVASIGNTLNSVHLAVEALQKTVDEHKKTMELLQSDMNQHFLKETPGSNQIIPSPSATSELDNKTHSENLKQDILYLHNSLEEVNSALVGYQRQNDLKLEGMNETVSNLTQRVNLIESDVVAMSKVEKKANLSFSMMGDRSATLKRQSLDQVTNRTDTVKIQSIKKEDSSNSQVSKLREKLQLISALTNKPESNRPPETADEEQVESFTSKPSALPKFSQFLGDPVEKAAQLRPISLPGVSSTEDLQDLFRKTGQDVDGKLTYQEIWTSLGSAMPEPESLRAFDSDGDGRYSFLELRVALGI
UniProt Q9UPT5, sequence (Q9UPT5 whole entry, looked up): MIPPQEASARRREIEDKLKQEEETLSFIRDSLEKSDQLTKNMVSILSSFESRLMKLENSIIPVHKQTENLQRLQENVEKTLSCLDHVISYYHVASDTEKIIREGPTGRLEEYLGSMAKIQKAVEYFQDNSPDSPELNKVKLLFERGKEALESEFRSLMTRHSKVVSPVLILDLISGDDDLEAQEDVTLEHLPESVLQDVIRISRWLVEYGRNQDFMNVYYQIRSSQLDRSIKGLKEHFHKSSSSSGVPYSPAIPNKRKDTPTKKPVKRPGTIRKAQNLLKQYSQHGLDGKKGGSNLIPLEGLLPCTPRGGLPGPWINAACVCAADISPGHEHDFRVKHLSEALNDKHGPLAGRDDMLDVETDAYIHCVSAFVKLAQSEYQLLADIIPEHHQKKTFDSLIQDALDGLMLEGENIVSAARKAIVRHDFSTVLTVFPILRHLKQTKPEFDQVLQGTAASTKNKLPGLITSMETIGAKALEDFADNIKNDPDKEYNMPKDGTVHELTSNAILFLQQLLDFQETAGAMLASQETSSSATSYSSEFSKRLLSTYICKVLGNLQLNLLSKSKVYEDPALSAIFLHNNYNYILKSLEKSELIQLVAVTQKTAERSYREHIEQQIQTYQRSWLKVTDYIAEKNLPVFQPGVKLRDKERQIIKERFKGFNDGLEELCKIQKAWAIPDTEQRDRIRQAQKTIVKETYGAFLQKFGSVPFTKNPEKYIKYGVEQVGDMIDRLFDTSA
UniProt O00148, sequence (O00148 whole entry, looked up): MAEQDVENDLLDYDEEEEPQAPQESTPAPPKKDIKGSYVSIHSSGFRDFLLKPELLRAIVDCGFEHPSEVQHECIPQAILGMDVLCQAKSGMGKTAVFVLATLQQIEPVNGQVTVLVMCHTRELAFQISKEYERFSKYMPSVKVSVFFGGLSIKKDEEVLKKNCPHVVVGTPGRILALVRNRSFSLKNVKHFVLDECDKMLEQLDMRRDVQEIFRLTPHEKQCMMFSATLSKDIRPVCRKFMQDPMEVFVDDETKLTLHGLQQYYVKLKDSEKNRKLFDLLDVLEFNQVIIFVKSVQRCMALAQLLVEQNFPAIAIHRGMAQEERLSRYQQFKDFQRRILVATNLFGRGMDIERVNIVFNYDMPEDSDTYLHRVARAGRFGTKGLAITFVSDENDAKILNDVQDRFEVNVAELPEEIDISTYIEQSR
UniProt Q9H467, sequence (Q9H467 whole entry, looked up): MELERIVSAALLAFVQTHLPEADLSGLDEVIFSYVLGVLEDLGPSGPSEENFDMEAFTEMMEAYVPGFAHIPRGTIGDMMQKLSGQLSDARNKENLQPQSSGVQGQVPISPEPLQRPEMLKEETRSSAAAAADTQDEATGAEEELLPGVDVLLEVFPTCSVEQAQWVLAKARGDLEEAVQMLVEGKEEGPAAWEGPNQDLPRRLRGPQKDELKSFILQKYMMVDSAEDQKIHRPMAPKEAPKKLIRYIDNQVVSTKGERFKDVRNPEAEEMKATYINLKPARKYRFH
UniProt Q8IYI6, sequence (Q8IYI6 whole entry, looked up): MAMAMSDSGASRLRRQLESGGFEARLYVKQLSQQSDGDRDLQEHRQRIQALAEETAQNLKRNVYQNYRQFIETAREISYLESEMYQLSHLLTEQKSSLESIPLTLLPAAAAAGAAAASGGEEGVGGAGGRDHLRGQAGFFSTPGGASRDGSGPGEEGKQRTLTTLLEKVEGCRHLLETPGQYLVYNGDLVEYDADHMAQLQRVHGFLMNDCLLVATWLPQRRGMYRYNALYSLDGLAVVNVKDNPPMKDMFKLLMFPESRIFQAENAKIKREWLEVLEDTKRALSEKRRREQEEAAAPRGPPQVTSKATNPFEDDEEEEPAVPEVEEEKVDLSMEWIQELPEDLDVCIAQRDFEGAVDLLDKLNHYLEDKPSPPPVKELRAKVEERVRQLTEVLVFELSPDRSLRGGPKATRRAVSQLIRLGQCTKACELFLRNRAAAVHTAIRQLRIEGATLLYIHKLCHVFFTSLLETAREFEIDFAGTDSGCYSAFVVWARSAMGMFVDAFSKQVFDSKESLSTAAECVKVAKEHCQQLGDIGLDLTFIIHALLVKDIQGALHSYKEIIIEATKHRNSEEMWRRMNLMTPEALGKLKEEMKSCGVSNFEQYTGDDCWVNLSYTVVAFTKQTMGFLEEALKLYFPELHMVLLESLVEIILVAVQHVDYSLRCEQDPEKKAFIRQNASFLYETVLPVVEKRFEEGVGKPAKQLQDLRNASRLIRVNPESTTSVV
UniProt P35222, sequence (P35222 whole entry, looked up): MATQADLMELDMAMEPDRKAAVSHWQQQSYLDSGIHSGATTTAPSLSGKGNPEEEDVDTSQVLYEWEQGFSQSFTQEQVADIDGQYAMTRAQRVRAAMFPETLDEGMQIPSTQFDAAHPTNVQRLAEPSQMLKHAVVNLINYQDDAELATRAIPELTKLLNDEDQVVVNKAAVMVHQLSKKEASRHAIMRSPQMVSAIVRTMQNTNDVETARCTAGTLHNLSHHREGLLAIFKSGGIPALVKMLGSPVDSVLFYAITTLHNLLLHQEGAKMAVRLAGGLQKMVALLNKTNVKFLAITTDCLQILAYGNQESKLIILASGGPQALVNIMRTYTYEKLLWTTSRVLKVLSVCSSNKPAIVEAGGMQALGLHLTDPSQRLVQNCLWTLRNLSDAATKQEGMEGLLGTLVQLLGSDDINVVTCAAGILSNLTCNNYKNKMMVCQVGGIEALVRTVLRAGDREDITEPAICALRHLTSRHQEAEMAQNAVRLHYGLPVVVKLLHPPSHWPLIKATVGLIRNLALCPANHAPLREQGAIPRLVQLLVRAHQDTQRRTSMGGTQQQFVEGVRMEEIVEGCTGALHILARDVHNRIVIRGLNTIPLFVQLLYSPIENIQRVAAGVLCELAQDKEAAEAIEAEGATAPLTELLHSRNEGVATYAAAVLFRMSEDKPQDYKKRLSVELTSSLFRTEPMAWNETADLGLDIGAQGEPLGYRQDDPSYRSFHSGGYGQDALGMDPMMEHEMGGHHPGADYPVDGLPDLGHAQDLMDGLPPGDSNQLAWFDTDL
UniProt P06730, sequence (P06730 whole entry, looked up): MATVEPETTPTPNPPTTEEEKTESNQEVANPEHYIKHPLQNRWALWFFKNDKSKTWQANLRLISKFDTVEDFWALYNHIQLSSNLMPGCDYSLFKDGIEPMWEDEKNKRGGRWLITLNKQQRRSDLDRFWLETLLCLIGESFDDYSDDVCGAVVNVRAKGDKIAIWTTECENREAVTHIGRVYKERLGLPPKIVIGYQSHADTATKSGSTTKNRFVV
UniProt Q96KC8, sequence (Q96KC8 whole entry, looked up): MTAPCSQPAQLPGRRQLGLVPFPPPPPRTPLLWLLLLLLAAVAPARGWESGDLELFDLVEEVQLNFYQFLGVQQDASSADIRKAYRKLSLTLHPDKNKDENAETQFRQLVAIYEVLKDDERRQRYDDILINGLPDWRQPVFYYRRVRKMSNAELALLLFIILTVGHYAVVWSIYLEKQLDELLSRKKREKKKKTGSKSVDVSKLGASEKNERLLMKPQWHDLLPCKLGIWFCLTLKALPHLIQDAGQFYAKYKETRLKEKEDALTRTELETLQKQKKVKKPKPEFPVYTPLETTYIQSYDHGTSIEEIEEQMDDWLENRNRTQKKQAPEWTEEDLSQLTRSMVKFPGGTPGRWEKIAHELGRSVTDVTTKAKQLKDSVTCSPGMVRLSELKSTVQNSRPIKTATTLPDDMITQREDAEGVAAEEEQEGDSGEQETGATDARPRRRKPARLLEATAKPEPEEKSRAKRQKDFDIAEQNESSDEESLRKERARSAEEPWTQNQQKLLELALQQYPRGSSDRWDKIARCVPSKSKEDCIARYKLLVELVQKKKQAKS

Row | Target | log2 fold change (bafetinib) | log2 fold change [1] | log2 fold change (nilotinib) | log2 fold change [2] | log2 fold change (dasatinib) | log2 fold change [3] | log2 fold change [4] | log2 fold change [5] | log2 fold change (tipifarnib) | log2 fold change (mubritinib)
1 | DDX39A (UniProt O00148) | 0.001 | 0.014 | -0.017 | -0.278 (active) | -0.134 | -0.218 | -0.018 | -0.007 | 0.079 | -0.182
2 | DFFB (UniProt O76075) | 0.042 | -0.032 | -0.047 | -0.156 | -0.057 | 0.056 | -0.053 | 0.002 | -0.072 | 0.019
3 | EFCAB14 (UniProt O75071) | -0.008 | -0.056 | 0.084 | 0.011 | 0.075 | 0.003 | -0.123 | -0.048 | -0.062 | 0.081
4 | EXOC7 (UniProt Q9UPT5) | -0.026 | 0.014 | -0.046 | -0.139 | -0.234 | -0.035 | 0.002 | 0 | -0.089 | -0.011
5 | DDB1 isoform 2 (UniProt Q16531) | -0.286 | -0.094 | – | – | – | – | – | – | – | –
6 | CUEDC2 (UniProt Q9H467) | -0.072 | 0.003 | -0.006 | -0.045 | 0.049 | -0.055 | 0.02 | -0.009 | 0.028 | 0.042
7 | CTNNB1 (UniProt P35222) | 0.026 | 0.057 | -0.056 | 0.205 | -0.149 | 0.858 (active) | -0.004 | -0.021 | -0.115 | 0.076
8 | DBR1 (UniProt Q9UK59) | -0.001 | 0.02 | -0.023 | 0.05 | 0.06 | -0.009 | 0.021 | -0.067 | 0.03 | -0.002
9 | DBNL isoform 3 (UniProt Q9UJU6) | 0.048 | -0.007 | -0.05 | -0.071 | -0.098 | -0.013 | -0.003 | 0.057 | -0.096 | 0.032
10 | DNAJC1 (UniProt Q96KC8) | -0.185 | -0.026 | -0.035 | 0.016 | -0.064 | 0.002 | 0.028 | 0.047 | 0.039 | 0.041
11 | EIF4E isoform 2 (UniProt P06730) | 0.012 | 0.05 | 0.199 | -0.072 | 0.013 | 0.272 | 0.125 | 0.082 | -0.029 | 0.045
12 | DAB2 (UniProt P98082) | -0.041 | 0.085 | -0.152 | 0.002 | -0.178 | -0.098 | 0.01 | -0.007 | -0.042 | -0.024
13 | EXOC8 (UniProt Q8IYI6) | -0.081 | 0.071 | -0.054 | -0.137 | -0.1 | -0.012 | -0.015 | 0.028 | -0.038 | 0.039
14 | DNAAF2 (UniProt Q9NVR5) | -0.075 | 0.057 | 0.023 | 0.002 | -0.049 | 0 | -0.037 | 0.036 | 0.004 | 0.026
15 | DYNC1I2 isoform 5 (UniProt Q13409) | -0.071 | -0.018 | 0.015 | 0.002 | -0.012 | 0.011 | 0.003 | -0.008 | -0.038 | 0.046
16 | EIF2S3 (UniProt P41091) | 0.133 | -0.023 | -0.04 | 0.072 | 0.043 | 0.014 | -0.081 | -0.052 | 0.019 | -0.017
